The record followed here is PubChem BioAssay (NCATS).

Results filed as inconclusive are left out. Active and inactive are the calls of the source. Unless noted, calls come from the whole dose curve; as a rule, active = well fitted curve in the direction sought with a large enough effect; inconclusive = small, poorly fitted or top-dose-only effect, or another doubt; inactive = no such curve, though single readings can be large; an effect the other way counts as inactive or inconclusive.

Test [1] in a line: Cytometric Cell-Based qHTS for Inhibitors of the mTORC1 Signaling Pathway in MEF (Tsc2-/-, p53-/-) Cells (AID 2660).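 Note: Tsc2 and p53 null MEFs carrying empty vector with compound for 24 h; percent of cells above a phospho-rpS6 to PI ratio cutoff in each well; series mostly up to about 38 µM.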 Summed up: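 Cells are plated, treated with compound for 24 hrs at 37 degree Celsius, then fixed, blocked and immunostained for phospho-rpS6 Ser235/236. Propidium iodide counterstain follows. Per-well % positive cells is derived from the PI-normalized phospho-S6 signal.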

The nature of test [2]: High Content Imaging Cell-Based qHTS for Inhibitors of the mTORC1 Signaling Pathway in MEF (Tsc2-/-, p53-/-) Cells (AID 2666).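 Note: percent of cells scored positive for phospho-rpS6 Ser235/236 immunostaining by imaging.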 Summed up:
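MEF Tsc2-/- p53-/- (empty vector), DMEM/10% FBS; cpd 24 h 37 °C; PFA fix, Alexa-488 p-rpS6 S235/236 Ab, Hoechst; imaged; rapamycin-defined inhibition; % positive cells/well.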

Test [3] can be described thus: High Content Imaging Cell-Based qHTS for Inhibitors of the mTORC1 Signaling Pathway in MEF Cells (AID 2667).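 Note: Tsc2-/- p53-/- MEFs stably re-expressing wild-type Tsc2 exposed 24 h; series mostly up to about 38 µM.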 Summed up:
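Read-out is the share of phospho-rpS6-positive cells per well, from Hoechst-normalized Alexa-488 Ser235/236 staining imaged on IN Cell. Cells: WT Tsc2-expressing Tsc2-/-, p53-/- MEFs exposed to compound for 24 hrs.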

Test [4] in a line: Cytometry Cell-Based qHTS for Inhibitors of the mTORC1 Signaling Pathway in MEF cells (AID 2668).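 Note: Tsc2-/- p53-/- mouse embryonic fibroblasts stably re-expressing wild-type Tsc2; percent cells positive for phospho-rpS6 Ser235/236 relative to propidium iodide stain; series mostly up to about 38 µM.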 In short, it runs like this: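 In MEFs grown in DMEM + 10% FBS, a 24 hrs compound exposure preceded imaging of phospho-rpS6 Ser235/236 by laser-scanning cytometry.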
Test [5] is described as follows: Validation screen for small molecules that induce DNA re-replication in MCF 10A normal breast cells (AID 463097). Note: nearly all actives have a fitted effect of over 60% in size. Summed up:
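Following 48 hr compound incubation (37 C, 5% CO2), MCF 10A cells receive Hoechst for 40 min at 37 C. Nuclei are then scanned (excitation 405 nm, emission 500-530 nm) for total fluorescence intensity.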

Test [6] addresses Ubiquitin carboxyl-terminal hydrolase 2 (Homo sapiens) (UniProt O75604). The test is described as follows: qHTS Validation Assay for Inhibitors of Ubiquitin-specific Protease USP2a Using CHOP2 as the Reporter (AID 463106). Summed up: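 Fluorescence read-out at Ex 485nm/Em 531nm after 60min RT, following addition of 25nM Ub-CHOP2 plus 25nM reporter substrate to USP2 core (10nM) pretreated 30min with compound. Data normalized to NEM full inhibition; concentration-response curves fitted.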

The target in test [7] is DNA polymerase III PolC-type (Bacillus subtilis (strain 168)) (UniProt P13267). The test is described as follows: qHTS Validation Assay for the Inhibitors of DNA Replication in Gram-Positive Bacteria (AID 485295).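 Note: reconstituted holoenzyme with PolC plus beta clamp SSB and primase; PicoGreen fluorescence of double-stranded DNA made on primed circular M13 template; series mostly up to about 57 µM.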 In short, it runs like this:
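Inhibition of DNA synthesis by the reconstituted PolC holoenzyme, monitored through PicoGreen staining of dsDNA formed from ssM13Gori, dNTPs and NTPs, with compound preincubation and room-temperature reaction.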

The target of test [8] is Tumor susceptibility gene 101 protein (Homo sapiens) (UniProt Q99816). The test is described as follows: qHTS Validation Assay for Iinhibitors of HIV-1 Budding by Blocking the Interaction of PTAP/TSG101 (AID 485342; calls by dose curve). In short, it runs like this:
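Compound wells held the Tsg101 binding domain (10 uM) and a FITC-conjugated PTAP peptide (50 nM) in buffer at pH 7.5 containing 0.15 M NaCl and 0.01% Tween 20; polarization was recorded after 20 min, r.t.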

The nature of test [9]: qHTS Validation Assay to Find Inhibitors of Chronic Active B-Cell Receptor Signaling (AID 485345; active = well fitted curve in the direction sought with a large enough effect in the main read-out, with a control signal flat, not every such curve was filed as active). Summed up:
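TMD8 ABC-DLBCL cells stably carrying doxycycline-inducible IkappaBalpha–green luciferase fusion plus unfused red luciferase; compounds 46 uM to 3 nM, 4 h at 37C with doxycycline. Corrected green/red luminescence ratio normalized to 10 uM MG-132 and basal cell wells; curves fitted.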

Test [10] has as its target Beta-2 adrenergic receptor (Homo sapiens) (UniProt P07550). The test is described as follows: qHTS validation assay of beta-arrestin-biased ligands of beta2-adrenergic receptor (AID 485366). Summed up:
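Compound series up to 46 microM applied to beta2-AR/beta-arrestin Tango cells, 18 hr, 37 degrees C, 5% CO2. Read-out: tTA-driven luciferase luminescence, converted to %Activity; concentration-response curves assigned curve classes.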

In test [11] the target is ATP-dependent 6-phosphofructokinase (Trypanosoma brucei brucei) (UniProt O15648). Kind of test: qHTS Validation Assay to Find Inhibitors of T. brucei phosphofructokinase (AID 485368). Summed up: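 qHTS format, up to 57 uM. PFK 1.25 nM; F6P 0.5 mM; ATP 0.1 mM; 5 mM MgCl2, 0.01% Tween20, 0.1% BSA; 0.1 M TEA pH 8.0; 45 min RT; ADP-Glo readout; no-enzyme control = full inhibition.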

Test [12] can be described thus: Quantitative high throughput screen for delayed death inhibitors of the malarial parasite plastid, 96 hour incubation (AID 488745). Note: nearly all actives have a fitted effect of over 70% in size. Note: potency is the fitted concentration of half-maximal effect. Summed up: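 Readout is firefly luciferase luminescence from an integrated reporter in P. falciparum; lower signal marks inhibited growth. Cultures at 2% hematocrit and 0.1% parasitemia were treated with compound across two generations (96 h, 37 C, 5% CO2).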

The nature of test [13]: Quantitative high throughput screen for delayed death inhibitors of the malarial parasite plastid, 48 hour incubation (AID 488752). Note: nearly all actives have a fitted effect of over 65% in size. In short, it runs like this:
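First, compound was pinned into RPMI 1640 medium containing 0.5% Albumax. Next, reporter-parasite-infected erythrocytes were added to 2% hematocrit and 0.1% parasitemia. After 48 h at 37 C under 5% CO2, luciferase detection reagent was added and luminescence read.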

For test [14], the target named is Thioredoxin reductase 1, cytoplasmic (Rattus norvegicus) (UniProt O89049). The test is described as follows: qHTS Assay for Substrates of Mammalian Selenoprotein Thioredoxin Reductase 1 (TrxR1) (AID 488772).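 Note: series mostly up to about 57 µM; a drop in NADPH fluorescence below the no-compound background marks a TrxR1 substrate.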 In short, it runs like this: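 In this dual-purpose format, potential substrates are identified from the first fluorescence read after selenite addition, not from the 8-minute delta. Rat enzyme is preincubated with NADPH and then with compound at ~22 deg C.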

The target is the same in test [15]. The test is described as follows: qHTS Assay for Inhibitors of Mammalian Selenoprotein Thioredoxin Reductase 1 (TrxR1) (AID 488773).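 Note: drop in NADPH fluorescence over an 8 min run after selenite addition; series mostly up to about 57 µM; nearly all actives have a fitted effect of over 40% in size.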 Particulars: Potency: inhibition. Summed up: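 Inhibition is scored from the loss of NADPH fluorescence between first and last reads of an 8-min kinetic run. Selenite (400 uM) was the substrate, added after 15 min compound preincubation at room temperature.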

The target of test [16] is Flap endonuclease 1 (Homo sapiens) (UniProt P39748). The test is described as follows: qHTS Validation Assay for the Inhibitors of Human Flap endonuclease 1 (FEN1) (AID 488816). In short, it runs like this:
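Enzyme reagent 10 nM; cpds pinned; 15 min RT preinc.; substrate 50 nM final; reads t=0 and 15 min; no-enzyme buffer wells as neg. control; normalized data, 4-parameter Hill fit.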

For test [17], the target named is M-phase phosphoprotein 8 (Homo sapiens) (UniProt Q99549). Kind of test: qHTS Validation Assay for Inhibitors for MPP8 Chromodomain Interactions with Methylated Histone Tails (AID 488949).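 Note: 50 nM MPP8 with 50 nM peptide preformed then compounds added for 30 min; AlphaScreen signal from MPP8 chromodomain bound to biotinylated H3K9me3 peptide; top concentration of the series differs between compounds; nearly all actives have a fitted effect of over 55% in size.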 Summed up:
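Chemiluminescent proximity assay: histidine-tag capture via nickel acceptor beads, biotin peptide via streptavidin donor beads. Protein and peptide each at 50 nM, pH 7.4, with 30 min incubations at room temperature for complex formation, compound exposure and bead binding.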

Test [18] concerns the target Chromobox protein homolog 1 (Homo sapiens) (UniProt P83916). The test is described as follows: qHTS Validation Assay for Inhibitors of HP1-beta Chromodomain Interactions with Methylated Histone Tails (AID 488953).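 Note: loss of AlphaScreen luminescence from HP1-beta binding biotinylated H3K9me3 peptide; series mostly up to about 110 µM; nearly all actives have a fitted effect of over 50% in size.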 Summed up:
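Disruption of preformed HP1-beta:H3K9me3 peptide complexes (both 50 nM, PBS pH 7.4 with 0.01% Tween-20) is measured by AlphaScreen after 30 min compound exposure at room temperature, using streptavidin donor and nickel chelate acceptor beads at 10 ug/mL final.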

Test [19] deals with Methanococcus maripaludis chaperonin (MmCpn) (UniProt Q6LX38). Kind of test: High-Throughput Screening for Modulators of Cytosolic Chaperonin Activity: MmCpn Primary Screen (AID 488978). In short, it runs like this: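 HTRF readout (320 nm excitation, 590/665 nm emission) of ADP generated by 50 nM MmCpn hydrolysing 30 uM ATP during 10 min at 37C; compound preincubated 5 min RT.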
Sequence of Methanococcus maripaludis chaperonin (MmCpn) (Q6LX38 1-543): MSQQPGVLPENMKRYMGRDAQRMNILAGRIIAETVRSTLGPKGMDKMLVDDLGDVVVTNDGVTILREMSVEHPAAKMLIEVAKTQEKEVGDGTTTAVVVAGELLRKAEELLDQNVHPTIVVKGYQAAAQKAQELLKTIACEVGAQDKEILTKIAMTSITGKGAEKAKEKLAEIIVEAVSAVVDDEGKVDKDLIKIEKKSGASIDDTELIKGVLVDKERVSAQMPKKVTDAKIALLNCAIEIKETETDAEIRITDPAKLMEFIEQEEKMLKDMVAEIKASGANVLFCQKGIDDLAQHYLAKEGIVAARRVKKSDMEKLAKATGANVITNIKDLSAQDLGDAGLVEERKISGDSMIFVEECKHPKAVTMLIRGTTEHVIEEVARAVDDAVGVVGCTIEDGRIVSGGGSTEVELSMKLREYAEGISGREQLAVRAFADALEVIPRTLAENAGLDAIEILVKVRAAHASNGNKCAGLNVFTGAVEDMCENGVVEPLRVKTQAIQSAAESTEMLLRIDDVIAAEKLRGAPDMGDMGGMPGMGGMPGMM

Sequence of Thioredoxin reductase 1, cytoplasmic (Rattus norvegicus) (O89049 whole entry, looked up): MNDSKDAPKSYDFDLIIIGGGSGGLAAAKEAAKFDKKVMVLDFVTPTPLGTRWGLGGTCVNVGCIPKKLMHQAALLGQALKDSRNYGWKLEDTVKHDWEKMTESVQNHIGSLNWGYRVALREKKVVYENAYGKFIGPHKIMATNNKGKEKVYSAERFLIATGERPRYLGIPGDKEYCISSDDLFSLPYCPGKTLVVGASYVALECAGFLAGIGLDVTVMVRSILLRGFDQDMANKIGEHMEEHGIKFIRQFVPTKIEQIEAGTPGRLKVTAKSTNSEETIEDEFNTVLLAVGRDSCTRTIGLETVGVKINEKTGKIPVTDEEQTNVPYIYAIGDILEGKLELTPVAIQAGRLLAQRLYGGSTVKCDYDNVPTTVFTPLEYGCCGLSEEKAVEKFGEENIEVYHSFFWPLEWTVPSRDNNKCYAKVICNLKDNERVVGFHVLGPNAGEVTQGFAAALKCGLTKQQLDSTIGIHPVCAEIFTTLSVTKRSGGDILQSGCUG
Sequence of DNA polymerase III PolC-type (Bacillus subtilis (strain 168)) (P13267 whole entry, looked up): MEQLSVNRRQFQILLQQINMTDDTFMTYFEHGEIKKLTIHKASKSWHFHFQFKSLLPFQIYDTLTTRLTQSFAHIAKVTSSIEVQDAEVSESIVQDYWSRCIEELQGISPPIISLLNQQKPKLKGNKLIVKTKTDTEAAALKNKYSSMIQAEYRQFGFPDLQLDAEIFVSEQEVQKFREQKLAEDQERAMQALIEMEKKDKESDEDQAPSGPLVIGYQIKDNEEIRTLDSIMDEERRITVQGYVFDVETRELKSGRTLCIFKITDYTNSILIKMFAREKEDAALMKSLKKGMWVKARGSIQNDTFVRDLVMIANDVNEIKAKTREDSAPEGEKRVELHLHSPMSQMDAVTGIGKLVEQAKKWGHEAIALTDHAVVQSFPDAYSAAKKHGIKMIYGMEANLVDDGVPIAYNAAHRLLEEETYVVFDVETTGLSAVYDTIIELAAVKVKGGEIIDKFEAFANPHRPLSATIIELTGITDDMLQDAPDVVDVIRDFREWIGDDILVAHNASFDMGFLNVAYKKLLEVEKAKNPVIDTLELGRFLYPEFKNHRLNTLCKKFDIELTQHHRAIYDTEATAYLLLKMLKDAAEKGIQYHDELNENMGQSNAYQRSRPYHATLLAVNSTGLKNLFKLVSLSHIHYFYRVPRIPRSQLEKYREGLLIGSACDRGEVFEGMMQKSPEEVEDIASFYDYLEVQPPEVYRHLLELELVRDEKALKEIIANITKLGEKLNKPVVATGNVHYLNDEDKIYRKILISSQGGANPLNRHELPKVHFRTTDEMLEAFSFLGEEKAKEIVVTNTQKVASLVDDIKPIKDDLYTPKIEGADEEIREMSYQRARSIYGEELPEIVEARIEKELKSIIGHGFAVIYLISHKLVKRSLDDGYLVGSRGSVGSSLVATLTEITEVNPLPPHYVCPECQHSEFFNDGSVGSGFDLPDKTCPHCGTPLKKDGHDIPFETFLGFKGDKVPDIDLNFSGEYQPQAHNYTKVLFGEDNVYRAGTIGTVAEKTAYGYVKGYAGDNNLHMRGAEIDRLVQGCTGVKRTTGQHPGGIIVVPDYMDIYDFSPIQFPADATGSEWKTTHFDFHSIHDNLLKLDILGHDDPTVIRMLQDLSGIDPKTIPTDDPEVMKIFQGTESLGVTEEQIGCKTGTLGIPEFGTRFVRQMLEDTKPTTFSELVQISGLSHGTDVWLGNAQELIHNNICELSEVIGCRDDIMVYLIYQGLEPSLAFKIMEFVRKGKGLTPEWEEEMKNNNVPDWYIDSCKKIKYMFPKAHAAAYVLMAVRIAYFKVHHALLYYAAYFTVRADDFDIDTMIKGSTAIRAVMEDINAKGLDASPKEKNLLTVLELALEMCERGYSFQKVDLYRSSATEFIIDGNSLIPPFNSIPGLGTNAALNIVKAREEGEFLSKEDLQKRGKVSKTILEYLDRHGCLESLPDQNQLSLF
Sequence of Tumor susceptibility gene 101 protein (Homo sapiens) (Q99816 whole entry, looked up, the tested form may be a part): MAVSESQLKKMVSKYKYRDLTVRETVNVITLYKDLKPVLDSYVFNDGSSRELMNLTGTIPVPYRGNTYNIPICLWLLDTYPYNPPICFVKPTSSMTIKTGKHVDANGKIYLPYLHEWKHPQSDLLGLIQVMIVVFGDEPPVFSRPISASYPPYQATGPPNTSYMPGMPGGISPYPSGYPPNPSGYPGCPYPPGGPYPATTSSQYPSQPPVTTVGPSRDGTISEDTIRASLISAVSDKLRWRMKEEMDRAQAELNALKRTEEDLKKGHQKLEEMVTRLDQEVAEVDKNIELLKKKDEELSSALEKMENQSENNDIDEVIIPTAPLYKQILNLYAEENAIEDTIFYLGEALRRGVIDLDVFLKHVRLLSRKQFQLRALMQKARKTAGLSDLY
Sequence of Ubiquitin carboxyl-terminal hydrolase 2 (Homo sapiens) (O75604 whole entry, looked up): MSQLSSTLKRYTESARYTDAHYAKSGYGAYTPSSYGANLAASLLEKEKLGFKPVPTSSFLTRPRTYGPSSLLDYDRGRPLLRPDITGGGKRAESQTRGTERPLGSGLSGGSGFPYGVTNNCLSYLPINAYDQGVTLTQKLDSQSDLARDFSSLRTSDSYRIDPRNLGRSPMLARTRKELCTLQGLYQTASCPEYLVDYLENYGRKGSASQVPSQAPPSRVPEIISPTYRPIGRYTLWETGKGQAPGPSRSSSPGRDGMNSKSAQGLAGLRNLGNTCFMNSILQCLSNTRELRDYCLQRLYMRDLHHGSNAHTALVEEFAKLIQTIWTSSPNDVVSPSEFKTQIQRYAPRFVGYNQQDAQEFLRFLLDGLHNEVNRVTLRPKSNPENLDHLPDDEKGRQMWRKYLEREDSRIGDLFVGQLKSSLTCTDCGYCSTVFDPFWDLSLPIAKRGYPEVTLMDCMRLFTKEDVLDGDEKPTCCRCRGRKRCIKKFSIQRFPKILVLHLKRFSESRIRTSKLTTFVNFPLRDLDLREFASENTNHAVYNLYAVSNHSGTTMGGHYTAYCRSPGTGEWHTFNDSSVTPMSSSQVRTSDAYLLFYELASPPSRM
Sequence of Chromobox protein homolog 1 (Homo sapiens) (P83916 whole entry, looked up): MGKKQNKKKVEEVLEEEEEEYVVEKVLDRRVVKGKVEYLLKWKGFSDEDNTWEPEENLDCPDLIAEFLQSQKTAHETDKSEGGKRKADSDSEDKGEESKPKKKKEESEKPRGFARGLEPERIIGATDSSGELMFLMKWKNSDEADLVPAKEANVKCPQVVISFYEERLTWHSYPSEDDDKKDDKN
Sequence of M-phase phosphoprotein 8 (Homo sapiens) (Q99549 whole entry, looked up): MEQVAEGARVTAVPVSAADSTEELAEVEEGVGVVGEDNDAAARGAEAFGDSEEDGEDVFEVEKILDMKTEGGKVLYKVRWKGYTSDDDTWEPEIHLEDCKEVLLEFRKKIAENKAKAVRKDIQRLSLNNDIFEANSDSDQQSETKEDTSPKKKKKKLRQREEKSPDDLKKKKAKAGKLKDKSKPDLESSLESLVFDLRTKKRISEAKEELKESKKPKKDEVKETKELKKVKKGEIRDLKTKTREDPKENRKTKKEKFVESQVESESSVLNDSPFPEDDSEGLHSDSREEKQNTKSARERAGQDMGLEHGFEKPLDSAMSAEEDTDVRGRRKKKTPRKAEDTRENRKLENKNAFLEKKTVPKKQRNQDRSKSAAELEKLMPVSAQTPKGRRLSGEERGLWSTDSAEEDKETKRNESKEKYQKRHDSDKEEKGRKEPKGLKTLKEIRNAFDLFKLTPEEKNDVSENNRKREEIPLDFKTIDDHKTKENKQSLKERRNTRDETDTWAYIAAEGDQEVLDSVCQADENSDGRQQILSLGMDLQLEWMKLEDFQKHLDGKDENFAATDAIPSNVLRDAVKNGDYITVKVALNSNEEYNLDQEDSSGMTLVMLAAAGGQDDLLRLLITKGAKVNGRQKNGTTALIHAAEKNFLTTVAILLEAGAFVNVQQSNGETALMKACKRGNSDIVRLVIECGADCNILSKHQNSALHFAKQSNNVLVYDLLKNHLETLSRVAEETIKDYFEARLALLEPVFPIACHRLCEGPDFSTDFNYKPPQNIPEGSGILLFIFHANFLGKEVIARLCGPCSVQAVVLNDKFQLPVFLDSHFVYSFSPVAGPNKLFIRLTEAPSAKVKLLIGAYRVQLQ
Sequence of ATP-dependent 6-phosphofructokinase (Trypanosoma brucei brucei) (O15648 whole entry, looked up): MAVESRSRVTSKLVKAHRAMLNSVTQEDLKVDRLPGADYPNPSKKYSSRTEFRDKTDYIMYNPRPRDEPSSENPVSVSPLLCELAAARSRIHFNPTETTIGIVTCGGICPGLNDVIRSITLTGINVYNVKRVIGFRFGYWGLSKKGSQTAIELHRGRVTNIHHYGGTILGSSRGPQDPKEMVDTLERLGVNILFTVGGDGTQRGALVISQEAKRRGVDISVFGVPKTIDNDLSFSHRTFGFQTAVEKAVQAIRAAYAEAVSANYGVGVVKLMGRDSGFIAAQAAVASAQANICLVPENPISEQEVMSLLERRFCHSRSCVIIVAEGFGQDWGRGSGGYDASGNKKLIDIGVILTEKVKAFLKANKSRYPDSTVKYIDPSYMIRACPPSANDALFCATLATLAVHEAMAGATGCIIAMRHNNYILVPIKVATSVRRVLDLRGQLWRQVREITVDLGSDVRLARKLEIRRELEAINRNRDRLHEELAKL

`O=[N+]([O-])c1cccc2cn[nH]c12`: the outcome in [1], in test [8], in [9], in test [10], in test [14] and in [19] was inactive. In addition, the Potency result in test [2], in [3], in [4], in test [5], in [6] and in [7] was “inactive” in each case. The Potency result in test [11], in test [12], in test [13], in [15], in test [16] and in [17] was “inactive” each time. Further, the Potency entry in test [18] was “inactive”.

On to `NCC(O)(CS(=O)(=O)O)c1ccc(Cl)cc1` (stereo unspecified), for which the molecule was classed as inactive in test [1], in test [8], in test [9], in test [10], in test [14] and in [19]. In addition, the Potency result in [2], in test [3], in test [4], in test [5], in test [6] and in test [7] was “inactive” throughout. For the same molecule, the Potency entry in test [11], in test [12], in test [13], in [15], in test [16] and in test [17] was “inactive” each time.

Regarding `CN1C2CCC1CC(OC(c1ccccc1)c1ccccc1)C2` (stereo unspecified), the outcome in test [1], in test [8], in [9], in [10], in [14] and in [19] was inactive. Besides, the Potency entry in [2], in test [3], in [4], in [5], in test [6] and in test [7] was “inactive” throughout. For the same molecule, the Potency result in [11], in [15], in [16], in test [17] and in test [18] was “inactive” in each case. Moreover, the Potency in [12] is 8.28 µM (active).

In the case of `COC(=O)C(C)(N)Cc1ccc(O)cc1` (stereo unspecified), the outcome in test [1], in [8], in test [9], in test [10] and in [19] was inactive. In addition, the Potency result in test [2], in test [3], in test [4], in test [5], in test [6] and in test [7] was “inactive” each time. Moreover, the Potency result in test [11], in test [12], in test [15], in [16] and in [17] was “inactive” each time.

With `O=c1onc2n1-c1cc(Br)ccc1OC2`, the result in [1], in [8], in test [9], in test [10], in test [14] and in test [19] was inactive. Further, the Potency result in test [2], in [3], in test [4], in [5], in test [6] and in [7] was “inactive” throughout. Also, the Potency result in [11], in test [12], in [13], in test [15], in test [16] and in [17] was “inactive” in each case.

`O=C(O)CCC(=O)N1CCCC1C(=O)O` (stereo unspecified): the result in [1], in test [8], in test [9], in [10], in test [14] and in test [19] was inactive. Also, the Potency result in test [2], in [3], in test [4], in test [5], in test [6] and in [7] was “inactive” each time. Besides, the Potency result in test [11], in test [12], in [15], in [16] and in [17] was “inactive” in each case.

Regarding `N#CC(C#N)=C(N)/C(C#N)=C/c1ccc(O)cc1`, the molecule was classed as inactive in [1], in test [8], in test [9], in test [10], in test [14] and in test [19]. Besides, the Potency entry in [2], in test [3], in [4], in [5], in [6] and in test [7] was “inactive” throughout. For the same molecule, the Potency entry in [11], in [12], in [13], in test [16] and in test [17] was “inactive” in each case.

Take `NC(=O)c1ccccc1`: the molecule was classed as inactive in test [1], in [8], in test [9], in test [10], in [14] and in [19]. The Potency entry in test [2], in test [3], in test [4], in test [5], in test [6] and in test [7] was “inactive” each time. Besides, the Potency entry in [11], in test [12], in test [13], in test [15], in [16] and in test [18] was “inactive” in each case.
